Rows were chosen to be rich in hits. Some 3.6% of all compounds tested hit in one or more screens of this group.
HSF1 inhib: HSF1 inhibitors in luciferase reporter cells, primary screen, cell-based, NIH3T3, luminescence; NIH3T3-HGL HSE-luciferase, MG132-induced, luminescence 8 h; hits give low values; activity change, negative = inhibition, % at 7.5 µM (by protocol); 300,000 tested, 0.77% active; AID 2098, 2009;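 active = more than half of replicate wells show activity change below -50%, luminescence cut by over half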;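 also: luciferase reports HSF-1 transcriptional activity via heat shock element; 0% = median of DMSO wells and -100% = zero luminescence signal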
TROY signal inh: inhibitors of TROY-driven NF-kB signaling, primary screen, Q293 LMP1-TROYcd cells, NF-kB luciferase, uHTS; Q293 LMP1-TROYcd NF-kB luciferase reporter, 4 h; inhibition, % at 10 µM; 360,000 tested, 0.98% active; AID 1347056, 2019;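 active = compounds whose plate-normalised and pattern-corrected inhibition of the luciferase reporter signal at the single screening dose is 50% or more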
HSF1 activator: HSF-1 activators, primary screen, NIH3T3-HGL cells, MG132 stress, luminescence, single point; NIH3T3-HGL HSF-1 luciferase reporter, 8 h; 100% = twice DMSO control signal; activation, % at 9 µM; 300,000 tested, 1.7% active;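 active = mean replicate activation of at least 50% with a set share of replicates each reaching 50%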;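 also: 0% = median of the neutral control wells and 100% = twice that signal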
TWEAK-Fn14 inh: inhibitors of TWEAK-Fn14 signaling, primary screen, luciferase reporter cells, uHTS | TWEAK-stimulated Fn14 reporter cells, luciferase luminescence, 8 h | inhibition, % at 10 µM | 360,000 tested, 2% active | AID 1159606, 2016; in the data active = inhibition above about 50%
LGR2 inh: inhibitors of bursicon-induced LGR2 CRE-luciferase signal, primary screen, cell-based, HEK293, CRE-luciferase reporter, bursicon stimulation; bursicon-stimulated, 4 h; Drosophila bursicon receptor LGR2 (rickets); 380,000 tested, 0.35% active; inhibition, % at 9.99 µM;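 active = drop in luminescence signal, shown as inhibition above about 50% in the replicate tests, limit read from the data, passing the limit was not always enough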;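 also: agonist challenge used bursicon conditioned medium at about half maximal strength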
LMP1 NFkB inh: EBV LMP1-driven NF-kappaB luciferase reporter inhibitors, primary screen, cell-based, luminescence, single point; LMP1-induced NF-kappaB luciferase reporter cells; inhibition, % at 12.5 µM; 350,000 tested, 0.69% active; AID 504558, 2011; in the data active = inhibition above about 41%;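 also: 0% = neutral control wells and 100% = reference inhibitor control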
* hit, by the source's call; ? = inconclusive; . = not tested or not shown; ! = not confirmed by another sample.

SMILES	HSF1 inhib	TROY signal inh	HSF1 activator	TWEAK-Fn14 inh	LGR2 inh	LMP1 NFkB inh
CO[C@@H]1CN(C)C(=O)c2cc(NC(=O)C3CCOCC3)ccc2OC[C@@H](C)N(C(C)=O)C[C@@H]1C	.	.	.	.	-0.2	.
CC(C)Oc1ccc(N2C(=O)c3ccccc3C2=O)cc1	8.1	-31.4	58.0*	-12.3	.	4.1
Cc1ccc(S(=O)(=O)Nc2ccc(O)c3ccccc23)c(C)c1	6.6	39.5	19.2	34.9	18.0	-5.6
C[C@@H]1CN([C@H](C)CO)C(=O)c2cc(NC(=O)Nc3ccc(C(F)(F)F)cc3)ccc2O[C@H]1CN(C)Cc1ccc(Cl)c(Cl)c1	.	22.6	.	52.7*	15.4	-27.3
O=C(NC(CO)(CO)CO)c1coc(=O)c(Br)c1	14.3	-40.2	65.2*	13.1	.	-3.9
C[C@H](CO)N1C[C@H](C)[C@H](CN(C)S(=O)(=O)c2ccccc2)Oc2ccc(N(C)C)cc2C1=O	.	.	.	.	12.4	.
Cc1nc2ccc3nc(NC(=O)c4ccc5c(c4)OCCO5)sc3c2s1	-8.3	-38.7	-27.0	-27.0	-16.0	-1.2
CCCNC(=O)N(C)C[C@H]1Oc2ncc(-c3ccc(OC)cc3)cc2C(=O)N([C@@H](C)CO)C[C@H]1C	.	.	.	.	-1.5	.
CCOc1ccc(S(=O)(=O)N(C)c2ccc(OCC(=O)Nc3nc4ccccc4s3)cc2)cc1	5.3	34.2	1.2	74.0*	-8.9	20.2
O=C(Oc1ccccc1Cl)c1ccc(-n2cncn2)nc1	-89.4*	4.9	-91.8	9.6	.	-2.5
CCC(OC(=O)c1ccc(S(C)(=O)=O)c([N+](=O)[O-])c1)C(=O)NC1C2CC3CC(C2)CC1C3 (configuration not stated)	.	41.1	.	100.1*	6.5	.
CO[C@H]1CN(C)C(=O)c2cc(NC(=O)C3CCOCC3)ccc2OC[C@@H](C)N(CC2CC2)C[C@H]1C	.	.	.	.	33.2	.
O=C1/C(=C\c2cccnc2)SC(=S)N1C1CCS(=O)(=O)C1 (configuration not stated)	3.2	12.6	36.6	71.1*	54.8*	18.6
COc1ccccc1/C=N/NC(=O)c1ccc(NC(=O)c2cccc([N+](=O)[O-])c2)cc1	-4.1	.	-7.4	.	.	.
Cc1cc(C)nc(SC2=CS(=O)(=O)c3ccccc32)n1	6.8	15.1	2.4	53.3*	.	-16.0
O=[N+]([O-])c1ccc(O)c(/C=N/Nc2nc3ccccc3[nH]2)c1	79.3	-40.2	?	19.6	-33.1	28.4
Cc1ccc(C(=O)NCC(=O)NCC(=O)OCC(=O)c2ccc(F)cc2)cc1	-61.8*	-16.6	-70.3	-25.0	2.4	11.3
Cc1cccn2cc(-c3ccc(Cl)cc3)nc12	7.7	9.1	34.1	53.0*	17.8	1.0
Cc1ccc(OCC(=O)Nc2cccc(S(=O)(=O)N3CCCC3)c2)cc1C	.	4.9	.	0.4	11.0	5.1
CCC(C)Sc1cc(-c2nc3ccccn3c2NC2CCCCC2)ccc1OC (configuration not stated)	23.1	1.3	27.4	37.0	53.4*!	-9.0
Cc1ccnc(NC(=O)Nc2cccc(F)c2)c1	13.8	-19.0	23.9	65.9*	.	-9.4
Cc1ccc(NC(=O)c2ccccc2)cc1	23.4	-63.5	25.2	-2.1	.	-10.1
CO[C@H]1CN(C)C(=O)c2cc(NC(=O)CC(F)(F)F)ccc2OC[C@@H](C)N(C(C)=O)C[C@H]1C	.	.	.	.	-5.7	.
O=C(Nc1nccs1)[C@H]1[C@H](CO)[C@H]2Cn3c(ccc(-c4cccnc4)c3=O)[C@H]2N1CC1CC1	.	.	.	.	-1.0	.
COc1ccccc1NC(=O)COC(=O)c1cc2ccccc2cc1O	.	-4.2	.	-32.3	-7.3	3.4
SMILES	HSF1 inhib	TROY signal inh	HSF1 activator	TWEAK-Fn14 inh	LGR2 inh	LMP1 NFkB inh
O=C(Cc1ccc(Cl)cc1)Nc1ncc([N+](=O)[O-])s1	18.0	36.7	36.4	-11.1	-91.3	-11.8
O=C(N/N=C/c1ccc(Br)o1)c1ccc2c(c1)OCCO2	-78.9*	-38.6	-81.0	6.0	-14.2	-12.3
O=c1c([N+](=O)[O-])cn(Cc2ccccc2)c(=O)n1Cc1ccccc1	.	-16.2	.	5.6	24.6	67.5*
Cc1cc(N/N=C/c2ccccc2O)c2ccccc2n1	18.8	-11.7	37.9	-28.9	-10.8	-19.5
Cc1nn(-c2ccccc2)c2ncc(C(=O)c3cc(Cl)ccc3O)cc12	-1.5	4.6	6.6	28.2	-10.9	4.5
CCCC(=O)N1CCC2(CC1)CN(Cc1nccs1)[C@@H](CO)c1[nH]c3cc(OC)ccc3c12	.	.	.	.	-12.1	.
O=C(C[C@H]1C[C@H]2c3cc(NC(=O)c4ccc5c(c4)OCO5)ccc3O[C@H]2[C@@H](CO)O1)NCCc1ccccc1	.	.	.	.	15.8	.
CCN(CCn1cccn1)C(=O)c1cc(COc2cc(C)ccc2C)on1	20.5	-47.6	59.4*	-18.7	-50.5	-18.1
Cc1sc2nc3ccc(NCc4ccco4)nn3c(=O)c2c1C	-1.8	2.7	9.1	91.1*	.	-25.3
Cn1c(SCC(=O)NCc2ccco2)nnc1-c1cccs1	21.6	-11.8	54.8*	2.0	.	5.5
CC1Cc2ccccc2N1C(=O)COC(=O)c1ccccc1NCCO (configuration not stated)	-2.3	24.6	2.6	57.1*	5.4	-19.0
Cc1ccc(/C=N/Nc2cccc3cccnc23)c(O)c1	38.9	-19.8	68.3*	8.1	-45.9	-69.0
O=c1c(O)cccc2cc(O)c(O)c(O)c12	3.9	12.6	-9.6	78.0*	11.6	-9.1
Oc1c(C2=NCCNC(C(F)(F)F)=C2)ccc2ccccc12	61.1	-59.4	81.1*	-30.7	-49.3	-55.3
CN1C(=O)c2cc(NC(=O)C3CC3)ccc2OC[C@H]2O[C@@H](CC(=O)NCC3CCCCC3)CC[C@H]21	.	.	.	.	13.6	.
C[C@@H](CO)NC(=O)c1ccc2c3n(nc2c1)-c1ccccc1CO3	-22.5	28.4	-40.1	52.5*	?	23.7
O=C(N[C@H]1C=C[C@H](CC(=O)N2CCCCC2)O[C@@H]1CO)c1ccc2c(c1)OCO2	.	.	.	.	-0.1	.
COc1cc2ccccc2cc1C(=O)Nc1ccccc1Cl	65.7	3.4	92.6*	28.4	-86.7	-39.2

Source: PubChem (several laboratories)
